Experimental data published in PubChem BioAssay.
Active and inactive are the calls of the source.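 How the source made its calls: active means compounds whose cell count with miR-34 switched on is under 0.7 times the count with it off; inactive means the rest.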

Experiment: viability loss with induced miR-34 in A549 – imaging, A549 dox-inducible miR-34, nuclei and caspase counts, primary screen (AID 1347080); further: test concentration not given here
Settings: A549 miR-34 inducible, Hoechst nuclei count, 48 h
[1] = stronger effect = lower value, cell number ratio, induced over uninduced
[2] = measured here: relative caspase fold change +Dox/-Dox
[3] = measured here: total cells with miR-34 induction, stronger effect = lower value
[4] = measured here: total cells without miR-34 induction

Row | SMILES | fold change [1] | fold change [2] | cell count [3] | cell count [4]
1 | CCCCCCCCCCCC(=O)c1nc2ncccc2o1 | 0.934 (inactive) | 1.01 | 5110 | 5460
2 | COc1cc(C[C@H]2COC(=O)[C@@H]2Cc2ccc(O)c(OC)c2)ccc1O | 0.981 (inactive) | 0.938 | 5500 | 5600
3 | CCCCC(C)(C)[C@H](O)/C=C/[C@H]1C(=O)C[C@H](O)[C@@H]1C/C=C\CCCC(=O)O | 1.04 (inactive) | 0.943 | 5440 | 5250
4 | CCCCCCCCCCCCCCCC(=O)OC[C@H](COP(=O)([O-])OCC[N+](C)(C)C)OC(=O)CCCCCCCC(=O)/C=C/C(=O)O | 0.943 (inactive) | 0.858 | 5750 | 6100
5 | CCCCCCCCCCCCC/C=C/[C@@H](O)[C@H](CO)NC(=O)CCCCC | 0.988 (inactive) | 0.834 | 5840 | 5910
6 | C=C1C[C@H](O)[C@H](C/C=C\CCCC(=O)O)[C@H]1/C=C/C(=O)CCCCC | 1.11 (inactive) | 1.24 | 5720 | 5160
7 | CCCCC[C@H](O)/C=C/[C@@H]1[C@@H](C/C=C\CCCC(=O)NCCO)[C@@H](O)C[C@@H]1O | 0.916 (inactive) | 1.36 | 5800 | 6330
8 | CCCCCCCCCCCCCCCCC/C=C\C(=O)O | 0.872 (inactive) | 1 | 5170 | 5930
9 | [C-]#[N+]c1cc(-c2ccncc2)c(C)[nH]c1=O | 0.91 (inactive) | 1.32 | 5870 | 6450
10 | O=C1OC(O)C(c2cc3ccccc3s2)=C1Br (centres undefined) | 0.915 (inactive) | 0.534 | 5180 | 5660
11 | CCCCCCCC/C=C\CCCCCCCC(=O)N[C@@H](CO)C(=O)O | 1.01 (inactive) | 1.73 | 5230 | 5180
12 | CC(C)OC(=O)CCC/C=C\C[C@@H]1[C@@H](/C=C/C(F)(F)COc2ccccc2)[C@H](O)C[C@@H]1O | 1.05 (inactive) | 0.899 | 5900 | 5630
13 | CCCCCCCCCCCCCCCCSC[C@H](COP(=O)([O-])OCC[N+](C)(C)C)NC(=O)CCCCCCCCCCCCCCC | 1.04 (inactive) | 0.778 | 6260 | 6010
14 | CCCCCCCCCCCCC/C=C/[C@@H](O)[C@H](COP(=O)(O)O)NC(=O)CCCCCCC | 1.01 (inactive) | 0.912 | 5610 | 5550
15 | CCCCCCCCCCCCCCNC(=O)C1CCCCC1 | 0.905 (inactive) | 0.661 | 4920 | 5430
16 | CCCCCCCCCCCCCCCC(=O)OC[C@@H](O)COP(=O)([O-])OCC[N+](C)(C)C | 1.02 (inactive) | 1.32 | 5910 | 5770

Row | SMILES | fold change [1] | fold change [2] | cell count [3] | cell count [4]
17 | C=C(N)N[C@@H](CCC(=O)O)C(=O)O | 0.873 (inactive) | 0.849 | 8430 | 9660
18 | CC/C(=C\C(=N/O)C(N)=O)C(C)[N+](=O)[O-] (centres undefined) | 1.05 (inactive) | 1.1 | 6540 | 6230
19 | O=C(CCC/C=C\C[C@@H]1[C@@H](/C=C/[C@@H](O)CCc2ccccc2)[C@H](O)C[C@@H]1O)NC(CO)CO | 0.978 (inactive) | 1.15 | 5210 | 5330
20 | CCCCC/C=C\C/C=C\C/C=C\C/C=C\CCCC(=O)SCC(O)CO (centres undefined) | 0.986 (inactive) | 0.486 | 5460 | 5540
21 | CC/C=C\C/C=C\C/C=C\C/C=C\CCCCCCC(=O)O | 1.03 (inactive) | 1 | 5320 | 5150
22 | O=P(O)(O)O[C@H]1[C@@H](O)[C@H](O)[C@@H](OP(=O)(O)O)[C@H](OP(=O)(O)O)[C@H]1O | 0.877 (inactive) | 1.8 | 5820 | 6630
23 | O=C(O)CCC/C=C\C[C@@H]1[C@@H](CCC(=O)CCc2ccccc2)[C@H](O)C[C@@H]1O | 0.934 (inactive) | 1.4 | 5970 | 6390
24 | CC(C)=CCC/C(C)=C/CC/C(C)=C/C(O)P(=O)(O)O (centres undefined) | 0.968 (inactive) | 0.767 | 5800 | 5990
25 | CN(C)C(=O)CCSC(SCCC(=O)O)c1cccc(/C=C/c2ccc3ccc(Cl)cc3n2)c1 (centres undefined) | 1 (inactive) | 1.76 | 5360 | 5340
26 | N#Cc1cc2c(OCC(O)CN3CCN(C(c4ccccc4)c4ccccc4)CC3)cccc2[nH]1 (centres undefined) | 0.956 (inactive) | 1.38 | 1480 | 1550
27 | CCCCC[C@@H](O)/C=C/[C@@H]1[C@H](C/C=C\CCCC(=O)O)[C@@H](O)C[C@H]1O | 0.832 (inactive) | 1.39 | 5000 | 6010
28 | CCCCC[C@H](O)/C=C/[C@@H]1[C@@H](C/C=C\CCCC(=O)N(CC)CC)[C@@H](O)C[C@H]1O | 0.98 (inactive) | 0.858 | 5500 | 5610
29 | CCCCCC(=O)CC[C@@H]1[C@@H](CCCCCCC(=O)O)[C@@H](O)C[C@H]1O | 0.953 (inactive) | 1.23 | 6140 | 6450
30 | O=C(Cc1ccccc1Nc1c(Cl)cccc1Cl)Oc1ccc(-c2cc(=S)ss2)cc1 | 0.933 (inactive) | 1.55 | 6130 | 6570
31 | CCCCC[C@H](O)/C=C/[C@@H]1[C@@H](C/C=C\CCCCOC)[C@@H](O)C[C@H]1O | 0.815 (inactive) | 1.35 | 5300 | 6500
